The text below walks through data of PubChem BioAssay (NCATS).

Test [1] is described as follows: SDT Cancer Cell Toxicity qHTS against the NCATS CANVASS Library (AID 1347365). Also: nearly all actives have a fitted effect of over 60% in size. Also: potency is read from the fitted curve at half-maximal effect. The gist of the method: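 qHTS, SDT dog glioma line, 500 cells/well; cpds 11 pts; 72 hr, 37C, 5% CO2; CellTiterGlo ATP luminescence.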
On the technique in general: In qHTS, concentration-response curves come from the screen itself.

A short description of test [2]: Secretion counterscreen for inhibitors of the SERCaMP assay screened against the NCATS CANVASS Library (AID 1347390).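 Also: light from luciferase secreted into medium read as a measure of general secretion.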 Also: potency is read from the fitted curve at half-maximal effect. The procedure, abridged:
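SH-SY5Y-GLuc STOP cells; 4 h attach; cpds 0.001 - 77 uM (qHTS, 11 pts), 20 h 37C/5% CO2; coelenterazine in glow buffer; luminescence, 5 s exposure.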

A short description of test [3]: qHTS for activators of Nrf2/ARE signaling pathway screened against the NCATS CANVASS Library (AID 1347391). Also: nearly all actives have a fitted effect of over 60% in size. Also: potency is read from the fitted curve at half-maximal effect. The procedure, abridged:
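Plate ARE-bla HepG2 cells at 2000/well and let them settle 5 h. Pin-transfer compounds in DMSO, incubate 16 h at 37C. Load CCF4 for 2 h at room temperature and read blue/green fluorescence.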

The nature of test [4]: qHTS for inhibitors of ER calcium dysfunction: SERCaMP assay screened against the NCATS CANVASS Library (AID 1347393). Also: nearly all actives have a fitted effect of over 40% in size. Also: potency is read from the fitted curve at half-maximal effect. The procedure, abridged: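 Thapsigargin-induced ER calcium depletion drives GLuc-SERCaMP secretion from SH-SY5Y cells; compounds given 16 h beforehand were scored by lowered coelenterazine luminescence after 4 h challenge.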
The nature of test [5]: HPAF-II Cancer Cell Toxicity qHTS against the NCATS CANVASS Library (AID 1347346). Also: nearly all actives have a fitted effect of over 55% in size. Also: potency is read from the fitted curve at half-maximal effect. The gist of the method: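 Luminescence from CellTiter-Glo, added after 72 h compound exposure and a 15 min room-temperature incubation, served as the viability readout. HPAF-II cells (1000/well) received an 11-point concentration series.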
A short description of test [6]: U-118MG Cancer Cell Toxicity qHTS against the NCATS CANVASS Library (AID 1347351). Also: potency is read from the fitted curve at half-maximal effect. The gist of the method:
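Following a 4 h pre-incubation of 1000 seeded cells, compounds were pinned in an 11-pnt dilution series and left for 72 h; viability then came from CellTiter-Glo.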

Test [7] in a line: A2780 Cisplatin Sensitive Ovarian Cancer Cell Toxicity qHTS against the NCATS CANVASS Library (AID 1347353). Also: nearly all actives have a fitted effect of over 60% in size. Also: potency is read from the fitted curve at half-maximal effect. The gist of the method: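 Luminescent ATP content (ATPLite, 10 min at room temperature) served as the read-out after cells had been exposed to compounds for 72 hours at 37 °C. Dosing followed an 11-point concentration series.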
A short description of test [8]: qHTS for ATAD5 Antagonist screened against the NCATS CANVASS Library (AID 1347370). Also: nearly all actives have a fitted effect of over 65% in size. Also: potency is read from the fitted curve at half-maximal effect. The procedure, abridged: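 HEK293T cells with stably integrated ATAD5-luciferase reporter, 2000/well, 5 h attachment; compounds plus 10 µM 5-fluorouridine, 16 h at 37 °C. Luciferase luminescence read, with CellTiter-Fluor viability read first.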
A short description of test [9]: qHTS for Activators of p53 Stress Response Pathway screened against the NCATS CANVASS Library (AID 1347388). The procedure, abridged:
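Beta-lactamase reporter driven by p53 response elements in HCT-116 cells, read as the 460 nm/530 nm emission ratio after CCF4 loading, following 16 h of exposure to an 11-point series. Cell viability was measured in the same wells by CellTiter-Glo luminescence.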

Test [10] in a line: Vero-766 cells viability qHTS against the NCATS CANVASS Library: Counterscreen for Zika virus inhibition assay (AID 1347394). Also: nearly all actives have a fitted effect of over 60% in size. Also: potency is read from the fitted curve at half-maximal effect. The gist of the method:
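Vero 766, no virus; 1000 cells/well; o/n attach; cpd 11-pt; 72 h, 37C, 5% CO2; CTG luminescence; cell-free media wells = 100% inhibition.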

Molecules are shown by their SMILES. Inconclusive results are not listed. The source made the active and inactive calls. Calls follow the shape of the dose curve; as a rule, active = well fitted curve in the direction sought with a large enough effect; inconclusive = small, poorly fitted or top-dose-only effect, or another doubt; inactive = no such curve, though single readings can be large; an effect the other way counts as inactive or inconclusive. Starred links: 1 amine or outer side, 2 acyl side, 3 side chain; linkers in the order of their positions; H or OH if unused. Positions of bridges follow the written chain, without caps; N, C: chain ends. Non-standard residues stand in square brackets, D forms with d. Residues, ends and D or L forms follow the SMILES beside them. ξ: configuration not given here. *: point of attachment. X3 = C[C@@H](Oc1ccc([C@H](N[*:1])C(=O)[*:2])cc1)[C@]1(/C=C\C(=O)[*:3])CO1; d(aIle) = CC[C@H](C)[C@@H](N)C(=O)O; X2 = CC(C)[C@@H](O)C(C)C(=O)*; ξNMeF = CNC(Cc1ccccc1)C(=O)O; ξT = CC(O)C(N)C(=O)O; ξS = NC(CO)C(=O)O

As for `CC[C@@H]1CN2CCc3c([nH]c4cccc(OC)c34)[C@@H]2C[C@@H]1/C(=C\OC)C(=O)OC`, the values for the Potency in [1] and in test [4] were 16.6 µM (active) and 8.6 µM (active), respectively. The Potency result in test [2] and in [3] was “inactive” throughout.

Regarding `C=CC(C)(C)[C@@]12C[C@H]3C(=O)N/C(=C\c4cnc[nH]4)C(=O)N3[C@@H]1Nc1ccccc12`, the Potency entry in test [5], in [6], in [7], in test [1], in test [8] and in test [9] was “inactive” each time. The Potency entry in [2] and in test [10] was “inactive” throughout. Moreover, the Potency in [4] was 34.3 µM (active).

Take `C/C(=C\[C@H](C)C(=O)C[C@H](O)CC1CC(=O)NC(=O)C1)[C@@H]1OC(=O)/C=C/CC/C=C/C=C/[C@@H]1C`: the Potency in test [5] is 0.0943 µM (active); in [7] it was 0.0332 µM (active); in test [1], 0.0662 µM (active); in [8] it was 0.105 µM (active); in test [2], 0.305 µM (active); in test [10] it was 6.6 µM (active). Moreover, the Potency entry in test [9], in [3] and in test [4] was “inactive” throughout.

In the case of `C[N+](C)(C)CCc1c[nH]c2ccccc12`, the Potency result in test [5], in [6], in test [7], in test [1], in test [8] and in [9] was “inactive” throughout. In addition, the Potency result in test [2], in [3], in test [4] and in test [10] was “inactive” in each case.

In the case of `C[C@]12CC(O)C3[C@@H](CC[C@@H]4C[C@@H](O)CC[C@]34CO)[C@@]1(O)CC[C@@H]2C1=CC(=O)OC1` (stereo partly specified), the Potency in test [5] is 10.6 µM (active); in test [6], 2.66 µM (active); in test [7], 7.43 µM (active); in [1], 2.64 µM (active); in [8] it was 13.2 µM (active). Besides, the Potency result in test [9] and in [3] was “inactive” throughout.

Consider `CCCC[C@@H]1CC[C@H]2CCCC(CCCO)N12` (stereo partly specified), for which the Potency result in [5], in test [6], in [7], in test [1], in test [8] and in [9] was “inactive” throughout. The Potency entry in test [2], in [3] and in [10] was “inactive” in each case.

As for `c1ccc2nc3c(cc2c1)[nH]c1ccccc13`, the Potency result in test [5], in test [6], in [8], in [9], in [2] and in [10] was “inactive” each time. Moreover, the Potency in test [3] was 16.6 µM (active).

For the compound `CO[C@@H](/C=C/CC/C=C/C(=O)O)[C@@H](O)[C@H](C)/C=C(\C)[C@H](O)[C@H](C)C(=O)CCCC1CC(=O)NC(=O)C1`, the Potency entry in test [5], in test [6], in test [7], in [1], in test [8] and in [9] was “inactive” in each case. Further, the Potency entry in [2], in test [3], in [4] and in [10] was “inactive” throughout.

Regarding `CC[C@H](C)[C@H]1NC(=O)[C@@H](NC(=O)C(C)[C@H](O)C(C)C)[C@@H](C)OC(=O)C2COC(=O)CNC(=O)/C=C\[C@]3(CO3)[C@@H](C)Oc3ccc(cc3)[C@H](NC1=O)C(=O)N(C)C(Cc1ccccc1)C(=O)NC(C(C)O)C(=O)N2` (stereo partly specified) (X2-T[d(aIle)][X3][ξNMeF][ξT][ξS]; ester 1-C; linker 3-6 via G), the Potency result in [5], in [6], in test [7], in test [8], in test [9] and in [3] was “inactive” in each case. The Potency entry in test [4] and in [10] was “inactive” in each case.

With `C=C(C)[C@H]1C(=O)c2c3c(cc4c5c(n1c24)[C@@]1(C)[C@@H](CC[C@H]2[C@](C)(/C=C/C=C(\C)C(=O)O)[C@@H](O)CC[C@@]21C)C5)C1=CC(C)(C)OC(C)(C)[C@H]1[C@@H]3O`, the Potency in test [5] was 5.95 µM (active); in test [6] it was 18.8 µM (active); in [7], 3.72 µM (active); in test [8], 16.6 µM (active); in [10], 7.41 µM (active). Further, the Potency result in [3] and in test [4] was “inactive” in each case.

As to `CC(C)CC1C(=O)O[C@H](C(C)C)C(=O)N(C)C(CC(C)C)C(=O)O[C@@H](C(C)C)C(=O)N(C)C(CC(C)C)C(=O)O[C@H](C(C)C)C(=O)N(C)C(CC(C)C)C(=O)O[C@@H](C(C)C)C(=O)N1C` (stereo partly specified), the Potency is 5.95 µM (active) in test [5], 5.26 µM (active) in test [7] and 11.7 µM (active) in test [10]. For the same compound, the Potency entry in test [6], in test [9] and in [3] was “inactive” each time.

`C[C@]12CC(O)C3[C@@H](CCC4C[C@@H](O)CC[C@@]43CO)[C@@]1(O)CC[C@@H]2C1=CC(=O)OC1` (stereo partly specified): the Potency was 16.6 µM (active) in test [7] and 10.5 µM (active) in test [1]. The Potency result in [8], in test [3] and in test [4] was “inactive” in each case.

`C/C=C1/CN2C3CC1C1=CCC(=O)N4c5ccccc5[C@@]3(C[C@@H]2C2=C[C@H]3C5CC6N(CC[C@@]67c6ccccc6N(C2=O)[C@@H]37)C/C5=C/C)[C@H]14` (stereo partly specified): the Potency in [5] was 18.8 µM (active); in [7], 13.2 µM (active); in test [1] it was 20.9 µM (active); in test [8], 14.8 µM (active); in [2] it was 43.1 µM (active); in [3], 7.41 µM (active).

Turning to `C1=C2CCCN[C@H]2C2CC1[C@H]1CCCCN1C2` (stereo partly specified), the Potency result in test [5], in test [6], in test [7], in test [8], in test [9] and in [2] was “inactive” in each case. Further, the Potency entry in test [3], in [4] and in test [10] was “inactive” throughout.

With `CC[C@@H]1CN2CCC3(Nc4cccc(OC)c4C3=O)[C@@H]2C[C@@H]1/C(=C\OC)C(=O)OC` (stereo partly specified), the Potency result in test [5], in test [6], in test [7], in test [1], in test [8] and in [9] was “inactive” throughout. Also, the Potency entry in test [2], in [3] and in test [10] was “inactive” each time. For the same compound, in test [4], the Potency was 12.2 µM (active).
